Measured values published in PubChem BioAssay AID1458 (National Center for Advancing Translational Sciences (NCATS), 2008).
Among all 210,000 compounds or so, about 5,900 (2.8%) were called active. About 5% were inconclusive and are not listed. The sample as a whole holds a higher share of actives than the screen did. Unmarked numbers belong to inactive results. Calls follow the shape of the dose curve; as a rule, active = well fitted activation curve with a large enough effect; inconclusive = small, poorly fitted or top-dose-only effect; inactive = no such curve, though single readings can be large or run the other way.

Test: qHTS Assay for Enhancers of SMN2 Splice Variant Expression; also: nearly all actives have a fitted effect of over 55% in size; as to activity change, positive = activation: % of control where 0% means no effect
Conditions: HEK293 SMN2-luciferase splicing reporter, luminescence, 30-36 h; series mostly up to 46.1 µM; activity change, positive = activation: at the top concentration
Text: NIH Chemical Genomics Center [NCGC] NIH Molecular Libraries Probe Production centers Network [MLPCN] MLPCN Grant: R03 MH084179-01 Assay Submitter (PI): Elliot Androphy NCGC Assay Overview: Spinal muscular atrophy (SMA) is caused by insufficient levels of the survival motor neuron protein SMN. The SMN locus on chromosome 5q13 contains two inverted copies of SMN called SMN1 and SMN2 which are 99% identical at the amino acid level. SMN1 is a fully functional protein and SMN2 skips exon 7 90% of the time. Skipping of exon 7 produces non-functional protein product. 10% of the SMN2 protein includes exon 7 and is fully functional. In the SMA disease state, mutations in the SMN1 locus are the cause of the disease state. Because only 10% of SMN2 is of the fully functional form, it is not sufficient to overcome the deficiency produced by the loss of the SMN1 product. A therapy that either increase the amount of SMN2 product made or to increase the inclusion of exon 7 has been proposed for the treatment of SMA. We have designed an assay to identify small molecules that can increase the amount of functional SMN2 product by appending a luciferase reporter gene after the native SMN2 gene, such that inclusion of exon 7 in the expressed product places the luciferase sequence in frame, thus generating functional luciferase enzyme.
NCGC Assay Protocol Summary: This screen utilizes a luciferase reporter gene assay, combining the promoter and splicing based cassettes in tandem with the major portion of the native SMN2 cDNA, and then transfected into HEK293 cells. Compounds that increase luciferase signal presumably enhance expression of the functional SMN2 splice variant. Passaging media contained DMEM w/ glutamax (+phenol red) 10% FCS, 1x pen/strep, 200 ug/ml hygro, 1x sodium pyruvate. Assay media contained DMEM w/ glutamax (-phenol red) 10% FCS, 1x pen strep, 1x pyruvate Sequence, Parameter, Value, Description (1) Cells, […], 2000 cells/well, 1536 TC treated White solid bottom plate (2) Time, 10-12 hours, 37C 5% CO2 (3) Compound, 23 nl, MLSMR Library (4) Control Compound, 23 nL, Sodium butyrate st 4.5mM (final) conc (5) Time, 30-36 hours, 37C 5% CO2 (6) Reagent, 3 ul, One Glo (TM) from Promega (7) Time, 5-15 minutes, Room temp (8) Detector, Viewlux: luminescent read, 60 second integration, high speed 2x binning Keywords: Spinal muscular atrophy, SMA, SMN2, high throughput screening, MLSMR, MLPCN, NIH Roadmap, qHTS and NCGC
Potency is read from the fitted curve at half-maximal effect.

SMILES | Potency | activity change, positive = activation [%]
Clc1ccc(Nc2nc(-c3cccs3)cs2)nc1 | 14.1 µM (active) | –
COc1cccc(OCCCN2CCCCCC2)c1 | – | -9.69
Cc1[nH]c2ccccc2c1SCC(=O)Nc1nccs1 | 25.1 µM (active) | –
NC(=S)N/N=C/c1ccc([N+](=O)[O-])cc1 | – | -8.3
COC(=O)c1ccc(C2C(C(=O)Nc3ccccc3)=C(C)Nc3nc4ccccc4n32)cc1 (stereo not given) | – | -7.04
COc1cccc(CNC(=O)c2ccc3c(c2)N(Cc2ccc(C(F)(F)F)cc2)C(=O)c2ccccc2S3)c1OC | – | 1.81
CCN(CC)S(=O)(=O)c1cccc(C(=O)Nc2ccccc2)c1 | – | -30.2
CN(C)c1ccnc2sc3c(=O)n(Cc4ccccc4)cnc3c12 | – | -24
c1ccc(Nc2nc(-c3ccncc3)cs2)nc1 | 12.6 µM (active) | –
COc1cc(SC)ccc1C(=O)NCCOc1ccccc1Cl | 12.6 µM (active) | –
O=c1oc(-c2ccco2)nc2sc3c(c12)CCCCC3 | 14.1 µM (active) | –
COc1ccc(CCNCc2c(C(=O)O)c(C)n(Cc3cccc(C)c3)c2C)cc1OC | – | 2.2
Cc1ccc(S(=O)(=O)c2nnn3c2nc(N2CCN(c4ccccc4F)CC2)c2cc(Cl)ccc23)cc1C | – | -3.67
CCOC(=O)C1CCCN(C(=O)Cn2ncc3c(C)n(Cc4ccc(F)cc4)c(C)c3c2=O)C1 (stereo not given) | – | -22.8
O=C(CSc1oc(-c2ccco2)nc1S(=O)(=O)c1ccc(Cl)cc1)c1ccccc1 | – | 11.5
COc1ccc(-n2c(SCC(N)=O)nc3c(oc4ccccc43)c2=O)cc1 | – | -12.5
CCOC(=O)c1cc2c(=O)n3ccccc3nc2n(CCCOC)c1=NC(=O)C(C)(C)Oc1ccc(Cl)cc1 | – | 9.26
Cc1ccccc1C(=O)Nc1sc2c(c1C(=O)N1CCC(C)CC1)CCCC2 | – | -1.84
COc1ccc(CCNC(=O)c2cn(C)c3ccc(S(=O)(=O)N(C)C4CCCCC4)cc3c2=O)cc1OC | – | 3.49
COc1cccc(C(=O)c2sc3nc(-c4ccccc4)cc(C(F)(F)F)c3c2N)c1 | – | -9.67
COC(=O)CCC(=O)N1CCCC(CO)(Cc2ccccc2)C1 (stereo not given) | 14.1 µM (active) | –
Cc1cc(C)cc(NC(=O)Cc2csc(C)n2)c1 | – | -8.87

SMILES | Potency | activity change, positive = activation [%]
CCOc1ccccc1C(=O)NC1(C(F)(F)F)NC(=O)N(CCc2ccc(OC)c(OC)c2)C1=O (stereo not given) | – | -22.8
COc1ccc(CCn2cc3c(c2-c2ccc(Br)cc2)c(=O)n(C)c(=O)n3C)cc1OC | – | -0.506
COc1cccc(C(=O)NNC(=O)c2ccccc2Br)c1 | – | -6.77
CCOc1cc(NC(=O)c2ccccn2)c(OCC)cc1NC(=O)c1ccc(OC)cc1 | – | -2.18
Cc1cc(NC(=O)Nc2ccccc2)n(-c2ccccc2)n1 | – | -28
Cc1ccn(-c2cccc(-n3ccc(C)n3)n2)n1 | 7.94 µM (active) | –
COc1ccc(-c2cc(NCc3ccc(F)cc3)n3cnnc3n2)cc1 | – | -6.89
OC(COc1ccc2ccccc2c1)Cn1cncn1 (stereo not given) | – | 10.2
Cc1cc(Nc2ccccc2)n(CCC#N)n1 | – | -1.03
COc1c2c(cc3occ(-c4ccc5c(c4)OCO5)c(=O)c13)OC(C)(C)C=C2 | 6.31 µM (active) | –
COCCNC(=O)CSc1nc(-c2ccccc2)[nH]c1-c1ccc(C)cc1 | – | -1.93
Cc1ccccc1Nc1nc(N)nc(CSc2ccccc2)n1 | 14.1 µM (active) | –
COc1ccc(-c2nc3ccccc3s2)cc1NC(=O)COc1ccccc1C | – | 8.11
CCCC(=O)Nc1nc2ccc(NC(=O)c3c(F)c(F)c(OC)c(F)c3F)cc2s1 | – | -26.8
Cc1nn(C)cc1C(=O)NNC(=S)Nc1ccc(Cl)cc1 | – | 8.55
CC1=C(C(=O)Nc2ccccc2)C(c2ccc(C)cc2)n2nc(SCc3ccccc3C)nc2N1 (stereo not given) | – | 6.65
COc1ccc(C2=NC3(CCCCC3)N(CC(=O)Nc3ccc(C(C)C)cc3)C2=O)cc1 | – | 2.69
Cc1cccc(N2CCN(C(=O)c3ccc4c(c3)CCN4S(=O)(=O)c3ccccc3)CC2)c1C | – | -31.7
CNC(=O)CSc1nnnn1-c1ccc(C)cc1C | – | -16.8
O=C(/C=C\NCC(=O)c1ccccc1)c1ccccc1 | – | -5.93
Cc1c(C(N)=O)sc2ncn(CCOc3ccccc3)c(=O)c12 | – | 4.68
O=C(c1ccc(Cl)cc1)n1nc(-c2cccnc2)nc1NCc1ccc(F)cc1 | – | 1.47

SMILES | Potency | activity change, positive = activation [%]
NC(=O)N1CCc2ccccc21 | – | -6.27
CC(C)CC(NS(=O)(=O)c1ccc2c(c1)oc(=O)n2C)C(=O)NCc1ccccc1Cl (stereo not given) | – | 4.01
COc1ccc(-n2ncc3c(N4CCc5ccccc54)ncnc32)cc1 | 5.62 µM (active) | –
Cc1cccc2c1N(CCOc1ccccc1)C(=O)C2=O | – | -9.26
CCOC(=O)c1c(NC(=O)c2ccc(N3CCOCC3)c([N+](=O)[O-])c2)sc(C)c1C | – | -0.319
CC(=O)Nc1ccn(Cc2c(F)cccc2Cl)n1 | – | 1.25
COc1ccc(C2=Nc3cc(C)ccc3OC2)cc1 | 2.82 µM (active) | –
O=C(O)c1ccc(NC(=O)c2cccs2)cc1 | – | -2.57
CCOc1ccc(-c2cc3nc(C4CCN(C(=O)OC(C)(C)C)CC4)c(C(=O)Nc4cccc(CC)c4)cn3n2)cc1 | – | 6.72
O=C(Nc1cccc(C(=O)N2CCCC2)c1)c1ccccc1 | – | 9.99
NC(=O)c1ccccc1NC(=O)c1ccccc1F | – | 10.5
COc1cccc(OC)c1C(=O)Nc1ccc(N2CCCCC2)cc1 | – | -25.4
Nc1ccccc1N | 11.2 µM (active) | –
CCCCC12CN3CC(C)(CN(C1)C3c1ccc(O)c(OC)c1)C2=O (stereo not given) | – | 1.53
O=C(CCN1C(=O)c2ccncc2C1=O)Nc1ccc2c(c1)OCCO2 | – | 0.0698
CCn1c(SCC(=O)Nc2nccs2)nnc1-c1ccncc1 | – | -5.81
CCN(CC)S(=O)(=O)c1cc(C(=O)Nc2ccccn2)ccc1C | 22.4 µM (active) | –
Cc1ccc2c(c1)-c1c(cnn1CC(=O)Nc1ccccc1C#N)CO2 | – | -17.6
O=C(c1cccc2ccccc12)N1CCN(c2ccccc2F)CC1 | – | -6.5
CCCc1ccc(-c2csc(NC(=O)Cc3cccs3)n2)cc1 | – | -91.3
O=C(c1cccs1)N1CCC(c2nc3ccccc3s2)CC1 | – | -20.4
